Screening results from PubChem BioAssay.
Giardia killer = Small Molecules that selectively kill Giardia lamblia: qHTS. Giardia lamblia trophozoite viability. activity change, % at 7.66 µM, hits read low. hit rate 0.15% among 340,000; in the data active means activity change below about -80%; inconclusive means between about -30% and that limit;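 further: parasites exposed to compound for two days anaerobically before the ATP read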
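Anaerobic 48 hrs incubation at 37 deg C of 100 trophozoites/well with test compounds; ATPLite 1-Step luminescence, 15-30 min RT, reports cellular ATP as viability.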
ELG1 repair inh = qHTS screen for small molecules that inhibit ELG1-dependent DNA repair in human embryonic kidney (HEK293T) cells expressing luciferase-tagged ELG1. HEK293T ELG1-luciferase reporter, luminescence, 16 h; DNA damage induced by 5-fluorouridine. hit rate 2.3% among 330,000. Potency, µM (series often up to 46.1 µM), most hits filed as inhibitors. AID 504467, 2011; further: nearly all actives have a fitted effect of over 55% in size
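Overnight (16 hr) co-exposure of 2,000 cells/well to 5-fluorouridine and compound at 37 °C preceded detection. Luciferase was quantified via ONE-Glo luminescence; loss of signal denotes inhibition.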
TDP1 cell CPT = qHTS for Inhibitors of human tyrosyl-DNA phosphodiesterase 1 (TDP1): qHTS in cells in presence of CPT; chicken DT40 Tdp1-/-;hTDP1 cells + 20 nM CPT, ATP luminescence, 48 h; Potency, µM (titrated, usually from 46.2 µM), hits mostly inhibitors; hit rate 12% among 420,000; further: nearly all actives have a fitted effect of over 55% in size
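Chicken DT40 Tdp1-/- cells complemented with human TDP1, 400 cells/well, exposed to compounds plus 20 nM camptothecin for at least 48 h at 37 C; viability read as ATP content by CellTiter-Glo luminescence.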
DT40 TDP1 no CPT = qHTS for Inhibitors of human tyrosyl-DNA phosphodiesterase 1 (TDP1): qHTS in cells in absence of CPT. DT40 Tdp1-/- hTDP1 cells, no CPT, ATP luminescence, 48 h. Potency, µM (highest dose often 46.2 µM), most hits filed as inhibitors. hit rate 15% among 420,000; further: nearly all actives have a fitted effect of over 55% in size
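Compound effects on proliferation are scored in DT40 Tdp1-/-;hTDP1 cells in the absence of CPT. ATP levels (CellTiter-Glo luminescence) are recorded after a ≥48 hr, 37 °C incubation.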
IL-1B inflam inh = qHTS for Inhibitors of Inflammasome Signaling: IL-1-beta AlphaLISA Primary Screen; THP-1 LPS/ATP IL-1B secretion, AlphaLISA, 16 h; stronger effect = lower value; activity change, % at 57.5 µM; hit rate 4.7% among 360,000; in the data active means activity change below about -50%; inconclusive means mostly about -30% to -49%
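Secreted IL-1B measured by AlphaLISA bead assay after 16 h compound exposure of THP-1 cells; compounds (final up to 57.5 uM) added 1 h before LPS (250 ng/mL) and ATP (1.25 mM) stimulation; lower signal means less secretion.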
TDP1 block = qHTS Assay for Inhibitors of Tyrosyl-DNA Phosphodiesterase (TDP1). recombinant TDP1, AlphaScreen DNA substrate cleavage. Potency, µM (titrated, usually from 130 µM), hits mostly inhibitors. hit rate 0.28% among 350,000. AID 485290, 2010; further: nearly all actives have a fitted effect of over 40% in size
Target sequence (Q9NUW8 whole entry, looked up): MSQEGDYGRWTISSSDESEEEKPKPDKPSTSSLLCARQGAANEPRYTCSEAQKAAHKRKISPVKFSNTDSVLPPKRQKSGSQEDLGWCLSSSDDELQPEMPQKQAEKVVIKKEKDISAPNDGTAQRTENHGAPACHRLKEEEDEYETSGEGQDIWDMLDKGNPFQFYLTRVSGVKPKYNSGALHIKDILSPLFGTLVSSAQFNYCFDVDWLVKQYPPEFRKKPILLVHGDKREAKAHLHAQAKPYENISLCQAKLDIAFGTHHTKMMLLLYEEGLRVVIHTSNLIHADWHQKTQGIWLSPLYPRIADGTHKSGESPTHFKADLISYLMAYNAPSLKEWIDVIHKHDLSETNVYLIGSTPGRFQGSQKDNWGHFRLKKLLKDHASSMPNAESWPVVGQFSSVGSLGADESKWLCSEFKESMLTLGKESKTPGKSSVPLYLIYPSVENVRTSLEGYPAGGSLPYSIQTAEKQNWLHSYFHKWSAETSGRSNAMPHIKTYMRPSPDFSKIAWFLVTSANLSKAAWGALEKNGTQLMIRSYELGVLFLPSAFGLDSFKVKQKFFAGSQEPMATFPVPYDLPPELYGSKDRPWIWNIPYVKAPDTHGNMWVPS
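Steps: enzyme plus compound, 15 min RT; add biotin/phosphotyrosine-FITC oligonucleotide (15 nM final), react 5 min; add donor/acceptor beads (10 ug/ml final), 10 min; read AlphaScreen. Tdp1 at 1 nM final.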
Hits are given with their value; [ ] = dose if it differs, or a comment. Rows were chosen to be rich in hits. Some 19% of all compounds tested hit in one or more screens of this group. Unless noted, the call rests on the fitted dose curve; in most records, active means well fitted curve in the direction sought with a large enough effect; inconclusive means small, poorly fitted or top-dose-only effect, or another doubt; inactive means no such curve, though single readings can be large; an effect the other way counts as inactive or inconclusive.

`CC(C)CN1CCC(=O)N([C@H](COc2ccccc2)Cc2ccccc2)CC1` gave Giardia killer inactive, ELG1 repair inh inactive, TDP1 cell CPT 23.1µM, DT40 TDP1 no CPT 11.2µM and IL-1B inflam inh inactive.
For Cc1cccc(NC(=O)c2ccc3nc(CCc4ccccc4)oc3c2)c1C the results were TDP1 cell CPT 18µM, DT40 TDP1 no CPT inconclusive and TDP1 block inactive.
For Cc1ccc(Cl)cc1N1CCN(c2ncnc3c2nc2n3CCCCC2)CC1 the results were TDP1 cell CPT inconclusive, DT40 TDP1 no CPT inconclusive and TDP1 block inactive.
For CCc1ccccc1N(CC)C(=O)C1CCN(c2ncnc3c2nc2n3CCCCC2)CC1 the results were Giardia killer inactive, ELG1 repair inh 15µM, TDP1 cell CPT 8.2µM, DT40 TDP1 no CPT 4.1µM, IL-1B inflam inh inactive and TDP1 block inactive.
Cn1c(=O)c2c(nc(NCCc3ccccc3)n2Cc2cccc(Br)c2)n(C)c1=O was read as TDP1 cell CPT 12µM and DT40 TDP1 no CPT 13µM.
CCOC(=O)c1cccc(NC(=O)c2cc3sccc3n2C)c1 was read as Giardia killer inactive, ELG1 repair inh inconclusive, TDP1 cell CPT inconclusive, DT40 TDP1 no CPT 21µM, IL-1B inflam inh inactive and TDP1 block inactive.
For COCCNC(=O)C(c1ccc(C)o1)N(C(=O)c1snc(C(N)=O)c1N)c1ccc(C)c(C)c1 (stereo unspecified) the results were Giardia killer inactive, ELG1 repair inh inconclusive, TDP1 cell CPT inactive, DT40 TDP1 no CPT inactive, IL-1B inflam inh inactive and TDP1 block inactive.
Cc1ccc(C)c(C(C)NC(=S)NCc2ccc(F)cc2)c1 (stereo unspecified) was read as Giardia killer inactive, ELG1 repair inh inconclusive, TDP1 cell CPT 23µM, DT40 TDP1 no CPT inconclusive, IL-1B inflam inh inactive and TDP1 block inactive.
`CCOc1ccc(-n2c(SC(C)C)nc3c(c2=O)SCC3)cc1` gave Giardia killer inactive, ELG1 repair inh inconclusive, TDP1 cell CPT inconclusive, DT40 TDP1 no CPT 16.4µM, IL-1B inflam inh inactive and TDP1 block inactive.
Screening O=C(CN1C(=O)c2ccccc2S1(=O)=O)NCc1cccs1 returned Giardia killer inactive, ELG1 repair inh inactive, TDP1 cell CPT inactive, DT40 TDP1 no CPT inactive, IL-1B inflam inh inactive and TDP1 block inactive.
COc1ccccc1NS(=O)(=O)c1cccc(C(=O)N/N=C/c2ccc3c(c2)OCCO3)c1 was read as Giardia killer inactive, ELG1 repair inh inactive, TDP1 cell CPT inactive, DT40 TDP1 no CPT inactive, IL-1B inflam inh inactive and TDP1 block inactive.
CCOc1ccccc1NC(=O)c1c(NC(=O)c2cccc(C)c2)sc2c1CCCC2 was read as TDP1 cell CPT inconclusive, DT40 TDP1 no CPT 23µM and TDP1 block inactive[12.3 µM].
CCCn1nc(C(=O)NNC(=O)CCCOc2ccc(C)cc2)c2ccccc2c1=O was read as Giardia killer inactive, ELG1 repair inh inconclusive, TDP1 cell CPT inactive, DT40 TDP1 no CPT inactive, IL-1B inflam inh inactive and TDP1 block inactive.
For CCOc1ccc(CNC(=O)c2ccc3c(c2)sc2nc(-c4ccccc4)cn23)cc1 the results were TDP1 cell CPT inactive, DT40 TDP1 no CPT inactive and TDP1 block inactive.
Screening Cc1nc(SCC(=O)NC2CC2)c2c(C)c(C)sc2n1 returned Giardia killer inactive, ELG1 repair inh inactive, TDP1 cell CPT inconclusive, DT40 TDP1 no CPT inconclusive, IL-1B inflam inh inactive and TDP1 block inactive.
Cc1cccnc1C1=NOC(Cc2ccccc2)C(=O)N1Cc1ccccc1F (stereo unspecified) was read as TDP1 cell CPT inconclusive, DT40 TDP1 no CPT inconclusive and IL-1B inflam inh inactive.
For CC(C)(C)CN1CCN(CC#Cc2ccccc2)CC1CCO (stereo unspecified) the results were Giardia killer inactive, ELG1 repair inh inactive, TDP1 cell CPT inconclusive, DT40 TDP1 no CPT 10µM, IL-1B inflam inh inactive and TDP1 block inactive.
For Cc1cccc(-n2ncc(C(=O)N3CCN(C4CCCCC4)CC3)c2C2CCN(C(=O)OC(C)(C)C)CC2)c1 the results were TDP1 cell CPT 16µM, DT40 TDP1 no CPT 21µM and TDP1 block inactive.
Screening O=C(NC1CCCCC1)C(c1ccccc1F)N(Cc1ccco1)C(=O)Cn1nnc2ccccc21 (stereo unspecified) returned Giardia killer inactive, ELG1 repair inh inactive, TDP1 cell CPT inconclusive, DT40 TDP1 no CPT 18.4µM, IL-1B inflam inh inactive and TDP1 block inactive.
`Cc1ccc(NC(=S)NC2CCN(Cc3ccccc3)CC2)cc1` gave Giardia killer inactive, ELG1 repair inh inactive, TDP1 cell CPT inconclusive, DT40 TDP1 no CPT inconclusive, IL-1B inflam inh inactive and TDP1 block inactive.
For COc1ccc(C(=O)NCC(=O)N2CCCC(C(F)(F)F)C2)cc1OC (stereo unspecified) the results were Giardia killer inactive, ELG1 repair inh inactive, TDP1 cell CPT inactive, DT40 TDP1 no CPT inactive, IL-1B inflam inh inactive and TDP1 block inactive.
Screening Cc1ccc(C(=O)N2CCN(S(=O)(=O)c3cc(Br)ccc3Br)CC2)o1 returned Giardia killer inactive, ELG1 repair inh inactive, TDP1 cell CPT inactive, DT40 TDP1 no CPT inactive and IL-1B inflam inh inactive.
For Cc1ccccc1C(=O)NC1(C(F)(F)F)N=C(c2ccccc2)N(Cc2ccccc2)C1=O (stereo unspecified) the results were TDP1 cell CPT 23µM, DT40 TDP1 no CPT 23µM and TDP1 block inactive.
O=C1C2CC=CCC2C(=O)N1c1ccc(N2CCN(c3ccccn3)CC2)c([N+](=O)[O-])c1 (stereo unspecified) was read as Giardia killer inactive, ELG1 repair inh inconclusive, TDP1 cell CPT inconclusive, DT40 TDP1 no CPT 16µM, IL-1B inflam inh inactive and TDP1 block inactive.
For O=C(Nc1ccccc1)c1ccc(NC2CCCCC2)c(S(=O)(=O)N2CCOCC2)c1 the results were Giardia killer inactive, ELG1 repair inh 15µM, TDP1 cell CPT inconclusive, DT40 TDP1 no CPT inconclusive, IL-1B inflam inh -52 and TDP1 block inactive.
COc1cccc(/C=C2\SC(=S)N(CCCC(=O)N3CCCCC3CCO)C2=O)c1 (stereo unspecified) was read as Giardia killer inactive, ELG1 repair inh inconclusive, TDP1 cell CPT inconclusive, DT40 TDP1 no CPT 16µM, IL-1B inflam inh -70 and TDP1 block inactive.
Screening COc1ccc(C(CNC(=O)c2ccc(Cl)s2)N2CCOCC2)cc1 (stereo unspecified) returned Giardia killer inactive, ELG1 repair inh inactive, TDP1 cell CPT inactive, DT40 TDP1 no CPT inactive, IL-1B inflam inh inactive and TDP1 block inactive.
For O=C(Nc1nc2ccccc2[nH]1)c1ccc(Cl)c([N+](=O)[O-])c1 the results were Giardia killer inconclusive, ELG1 repair inh inconclusive, TDP1 cell CPT inconclusive, DT40 TDP1 no CPT inconclusive, IL-1B inflam inh inactive and TDP1 block inactive.
